# According to the supplement of paper PMC4166925:
# ± gives the standard deviation of the averaged measurements. Over roughly 33,000 sequences, “E-score (dimensionless, -0.5 to 0.5)” has its median near -0.049; the highest 2% begin near 0.37. This is one part of a sample in which the highest values are shown more often than they occur.
# Tested on: T1, PmTbr T-box DNA-binding domain (GST fusion)
# T1 sequence: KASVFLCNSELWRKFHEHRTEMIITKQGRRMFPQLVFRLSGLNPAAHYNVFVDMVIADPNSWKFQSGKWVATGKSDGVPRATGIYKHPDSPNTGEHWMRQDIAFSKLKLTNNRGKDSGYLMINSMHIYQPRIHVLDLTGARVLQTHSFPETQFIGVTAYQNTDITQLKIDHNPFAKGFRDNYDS
# Assay: PBM E-score of 8-mer (E-score (dimensionless, -0.5 to 0.5)); Tbr is Tbrain of the sea star Patiria miniata (Pm) or the sea urchin Strongylocentrotus purpuratus (Sp); higher = stronger binding preference
# Settings: the construct has about 5 more residues each side
# Procedure, shortened: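 Universal Agilent oligonucleotide arrays, made double-stranded by primer extension, were incubated with 200 nM GST-fused Tbr T-box DNA-binding domain in PBS (pH 7.5). The protein was expressed in BL21 E. coli at 20 °C and purified by glutathione affinity chromatography. After scanning and quantification, the Universal PBM Analysis Suite assigned an enrichment E-score to each ungapped 8-mer, averaged over duplicate arrays.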
row,Sequence,PBM E-score of 8-mer
1,CGCACAGA,-0.108 ± 0.087
2,ACCTTAAC,0.0595 ± 0.0064
3,CTATGCAC,-0.129 ± 0.042
4,AGGGATAC,-0.319 ± 0.026
5,ACTGTGAG,0.22 ± 0.017
6,ACTCGCGA,0.38 ± 0.0065
7,GGTTCTTA,-0.0403 ± 0.11
8,ATGCCAGC,-0.0462 ± 0.0027
9,AAGTGTTA,0.467 ± 0.0064
10,GCCTACCA,0.015 ± 0.093
11,AAGCCAAT,-0.162 ± 0.051
12,GCTGACAA,0.2795 ± 0.00061
13,CGGCGTTA,0.189 ± 0.00085
14,CCCACAGG,0.0869 ± 0.067
15,ACGCTAAT,0.114 ± 0.018
16,TCGTGAAA,0.279 ± 0.018
17,AGCAGGTG,0.414 ± 0.026
18,GAACGCTA,0.0135 ± 0.049
19,CCGTTAGA,0.0408 ± 0.021
20,AAGCAGTC,-0.167 ± 0.023
21,CGCGAACA,0.328 ± 0.007
22,ACTAACAG,0.216 ± 0.045
23,TCTTGGCA,0.0497 ± 0.1

row,Sequence,PBM E-score of 8-mer
1,CGACCTGC,0.196 ± 0.043
2,GGAGACAC,0.142 ± 0.084
3,ATTTTTGA,-0.289 ± 0.044
4,GCGCTAAA,0.394 ± 0.012
5,GGCACCGA,-0.0859 ± 0.03
6,CGCACAAA,0.00904 ± 0.0019
7,CAGGGTGC,0.271 ± 0.036
8,ATACTTAA,-0.187 ± 0.096
9,ACGGCTCT,-0.15 ± 0.033
10,ATTCTCAC,0.435 ± 0.017
11,TGTGCAAA,0.197 ± 0.043
12,TCAAATGA,-0.203 ± 0.019
13,AGGCAGCG,-0.0107 ± 0.078
14,CGATGTCA,0.0984 ± 0.03
15,AGTGTTTC,0.134 ± 0.066
16,ATCCACAG,-0.0977 ± 0.018
17,AAATGTGC,0.206 ± 0.049
18,AACACCCA,0.348 ± 0.029
19,ACGTGCCA,0.367 ± 0.031
20,CACTTCGG,0.363 ± 0.015
21,ACAGAGGC,0.0769 ± 0.02
22,GACCTACC,-0.153 ± 0.0062
23,GAAGTGTA,0.293 ± 0.028

row,Sequence,PBM E-score of 8-mer
1,CACCCCCC,0.165 ± 0.06
2,CCAGTGTC,0.0539 ± 0.05
3,ATTCACAG,0.355 ± 0.0076
4,CCGCATAG,-0.047 ± 0.042
5,CACGACAC,0.314 ± 0.0061
6,ATGAGAAC,-0.0696 ± 0.046
7,GACAATCC,0.106 ± 0.018
8,AATACTTG,-0.0724 ± 0.093
9,CTCCATCA,0.123 ± 0.077
10,AAGAATCG,-0.0615 ± 0.066
11,AGCAACAA,0.0934 ± 0.021
12,ACACCTCT,0.48594 ± 0.00022
13,ATAGGTAC,-0.105 ± 0.041
14,CTCGTCCC,-0.303 ± 0.016
15,CCGTGAAC,0.257 ± 0.04
16,CCTCGCAC,0.42 ± 0.014
17,ACCTAGTG,0.223 ± 0.013
18,CCACCCCG,0.235 ± 0.033
19,TAGGGCCA,-0.155 ± 0.032
20,ACTCGCGC,0.29 ± 0.014
21,ACTGGCAC,0.264 ± 0.015
22,AGATAGCT,-0.0197 ± 0.1
23,AGCACCAC,0.115 ± 0.054

row,Sequence,PBM E-score of 8-mer
1,GCGTGTAA,0.0292 ± 0.033
2,AGCACCCT,0.309 ± 0.031
3,GGTGTTGA,0.4746 ± 0.0036
4,CTGTCACC,0.428 ± 0.013
5,ATTATCAC,0.38 ± 0.053
6,AGAAAGCC,-0.195 ± 0.021
7,CCTCTTAG,-0.103 ± 0.0023
8,AACCAGCA,-0.18 ± 0.047
9,CACTGCTG,-0.132 ± 0.038
10,CACCTGAC,0.387 ± 0.018
11,CGTTCACC,-0.0379 ± 0.073
12,CGTGTCGC,0.295 ± 0.023
13,ATCGACAA,0.222 ± 0.036
14,CCCACTCC,-0.0608 ± 0.036
15,ATGAGGTG,0.382 ± 0.018
16,CGTAAACG,0.0455 ± 0.046
17,CAGAAGTA,-0.223 ± 0.0053
18,AGTGTTGC,0.3558 ± 0.0028
19,ACTGACAA,0.166 ± 0.009
20,ACCTCCGA,0.253 ± 0.033
21,CGCTGTTA,0.0368 ± 0.0067
22,TCCTGCCA,0.183 ± 0.019
23,ATCAGGTC,-0.169 ± 0.12

row,Sequence,PBM E-score of 8-mer
1,GTGACACA,0.416 ± 0.0096
2,CTCACATA,0.0666 ± 0.017
3,CTTTGCTC,-0.0392 ± 0.02
4,CACGTCCG,0.26 ± 0.0099
5,CGAACACC,0.3416 ± 0.0028
6,ATTTAAGC,-0.191 ± 0.065
7,GAGGTGCC,0.409 ± 0.03
8,CGTGACTC,0.0879 ± 0.021
9,AGATAGTC,-0.0975 ± 0.03
10,AGGTGGGC,-0.0782 ± 0.065
11,AGTGGCAA,0.304 ± 0.039
12,TGGTGACA,0.409 ± 0.01
13,CATGTCAC,0.352 ± 0.0093
14,CGAACAGC,0.0465 ± 0.011
15,CCCAAGTA,-0.0284 ± 0.033
16,CGGGTGTC,0.4001 ± 0.002
17,GCCACACA,0.279 ± 0.031
18,AATCACAC,0.462 ± 0.0075
19,TGGGTGAA,-0.158 ± 0.043
20,CAGGTGCC,0.4 ± 0.0072
